# Rows were chosen to be rich in hits. Some 7.5% of all compounds tested hit in one or more screens of this group.
# Rab9 promoter act: activators of Rab9 promoter. Huh7 Rab9 promoter-luciferase reporter, luminescence, 24 h. Potency, µM (titrated, usually from 9.22 µM), for the others: top-dose activation, negative = inhibition, actives largely listed as activators. 320,000 compounds, 2.8% hits. AID 485297; note: % of control where 0% means no effect; nearly all actives have a fitted effect of over 60% in size
#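 Quantitative HTS format; Huh7 Rab9-luciferase reporter cells (1500/well) receive compound 2 h post-plating, incubate 24 h at 37 °C, then get luciferase reagent for 10 min before luminescence reading.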
# ELG1 genotox: genotoxicity induction in ELG1-luciferase HEK293T cells; Potency, µM (top dose mostly 46 µM), inactives show at the highest dose activity change, positive = activation, usual class: activators; 330,000 compounds, 1.3% hits; HEK293T ELG1-luciferase reporter, luminescence, 16 h; note: % of control where 0% means no effect; nearly all actives have a fitted effect of over 60% in size
#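 HEK293T cells expressing luciferase-tagged ELG1 were treated with compound or DMSO for 16 hr at 37°C. Luciferase activity was then read after 30 min with ONE-Glo at room temperature; rising signal flags genetic stress.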
# Luc counter: Kinase-Glo luciferase inhibition (counter-screen); Q27757; Kinase-Glo luciferase, ATP luminescence, 8 min; Potency, µM (doses to about 38.3 µM), without a hit: top-dose activity change, negative = inhibition, hits mostly inhibitors; 200,000 compounds, 0.28% hits; AID 1379; note: % is set by controls: 0 for no effect and ±100 for the full control effect; nearly all actives have a fitted effect of over 60% in size
#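 Compound is pinned into ATP-containing buffer (10 uM ATP, imidazole pH 7.2, 7 mM MgCl2). Kinase-Glo luciferase reagent is then added. Light output is recorded following an 8-min room-temperature incubation.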
# SMN2 splice up: SMN2 splice variant enhancement. HEK293 SMN2-luciferase splicing reporter, luminescence, 30-36 h. Potency, µM (doses to about 46.1 µM), for inactives: at the top dose activity change, positive = activation, usual class: activators. 210,000 compounds, 2.8% hits; note: % of control where 0% means no effect; nearly all actives have a fitted effect of over 55% in size
#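 qHTS luciferase splicing reporter: luminescence rises when SMN2 exon 7 is included in transfected HEK293 cells. Compound exposure lasted 30-36 h at 37C, with 4.5 mM final sodium butyrate as control, followed by a ONE-Glo read.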
# FLuc modulator: inhibits or activates purified firefly luciferase, miR-21 counter-screen. P08659. purified FLuc, Km substrates, luminescence inhibition. Potency, µM (series often up to 57.5 µM), without a hit: at the top dose activity change, negative = inhibition, most hits filed as inhibitors. 360,000 compounds, 6.9% hits. AID 588342;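 note: plate controls were vehicle for no effect and reference inhibitor for full effect; nearly all actives have a fitted effect of over 55% in size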
# Target sequence (P08659 whole entry, looked up): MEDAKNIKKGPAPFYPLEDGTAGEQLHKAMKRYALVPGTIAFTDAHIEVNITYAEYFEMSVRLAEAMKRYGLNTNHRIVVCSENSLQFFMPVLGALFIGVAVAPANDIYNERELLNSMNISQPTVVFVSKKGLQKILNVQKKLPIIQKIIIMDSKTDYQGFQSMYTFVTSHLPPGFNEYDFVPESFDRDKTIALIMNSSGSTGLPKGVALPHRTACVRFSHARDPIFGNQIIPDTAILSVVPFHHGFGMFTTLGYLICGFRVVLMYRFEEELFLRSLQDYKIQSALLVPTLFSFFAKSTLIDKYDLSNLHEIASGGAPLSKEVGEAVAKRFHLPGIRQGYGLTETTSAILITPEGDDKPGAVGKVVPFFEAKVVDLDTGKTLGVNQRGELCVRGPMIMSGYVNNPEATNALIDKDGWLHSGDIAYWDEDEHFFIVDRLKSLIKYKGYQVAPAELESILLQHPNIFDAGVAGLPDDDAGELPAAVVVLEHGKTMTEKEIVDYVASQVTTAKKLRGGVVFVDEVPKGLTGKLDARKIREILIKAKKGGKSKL
#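 Biochemical qHTS of compounds, final roughly 60 µM downward over six points, against 10 nM purified firefly luciferase using Km concentrations of substrates (10 uM D-luciferin, 10 uM ATP) in Tris acetate pH 7.5 buffer; luminescence output.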
# NPC1 prom act: NPC1 promoter activation | Huh7 NPC1 promoter luciferase reporter, 24 h | 320,000 compounds, 2.4% hits | Potency, µM (highest dose often 9.22 µM), without a hit: top-dose activation, usual class: activators; note: % of control where 0% means no effect; nearly all actives have a fitted effect of over 60% in size
#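 Cells: Huh7 expressing luciferase under the NPC1 promoter, 1500/well. Seeded 2 h, compound added, incubated 24 h at 37 °C. Luciferase reagent, 10 min ambient, then luminescence.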
# * marks the source's active call; other numbers are inactive results; ? = inconclusive; nt = not tested or not shown; [ ] = remark or other dose. Calls come from the whole dose curve; as a rule, active = well fitted curve in the direction sought with a large enough effect; inconclusive = small, poorly fitted or top-dose-only effect, or another doubt; inactive = no such curve, though single readings can be large; an effect the other way counts as inactive or inconclusive. Potency is the fitted concentration of half-maximal effect.
SMILES,Rab9 promoter act,ELG1 genotox,Luc counter,SMN2 splice up,FLuc modulator,NPC1 prom act
c1ccc(-c2noc(-c3cccnc3)n2)cc1,nt,nt,-15%,?,9.5µM*,nt
O=C(Nc1ccccc1C(=O)O)c1ccc(Cl)c(S(=O)(=O)N2CCOCC2)c1,26%,-7%,-4%,-10%,6.7µM*,14%
N#CC(C#N)=C(N)Nc1cccc(Cl)c1,-2%,1%,nt,nt,6%,0%
CSc1nc2ccccc2n1CC(=O)Nc1ccccc1,1%,7%,0%,-1%,1%,-3%
COCc1cc(=O)n2[nH]c(C)cc2n1,-10%,-1%,-2%,-18%,9%,-6%
Cc1cc(C)nc(NC(=NCCc2c[nH]c3ccccc23)NC(=O)c2ccco2)n1,-3%,-24%,0%,-14%,0%,9%
COC(=O)c1c(NC(=O)c2ccccc2F)sc(C(=O)N2CCOCC2)c1C,6%,-10%,nt,nt,-3%,-1%
O=C(O)/C=C/c1cnc2ccccc2n1,-4%,1%,1%,9%,4%,1%
Cc1ccc(/C(O)=C/C(=O)C(=O)NC23CC4CC(CC(C4)C2)C3)cc1,3.2µM*,6%,nt,nt,17µM*,?
CCCOc1ccc(-c2nc(-c3ccc(N)cc3)cs2)cc1,?,5%,nt,nt,7.6µM*,24%
CCOc1ccc(OCC)c(NS(=O)(=O)c2cc(-c3cc(C)no3)ccc2C)c1,nt,nt,nt,nt,3%,nt
O=C(CSc1nc(O)c(C2CCCCC2)c(=O)[nH]1)NCC1CCCO1 (centres undefined),10%,2%,2%,2%,15µM*,-3%
CC1CCN(CCCNC(=O)c2cc3sccc3n2C)CC1,-8%,3%,nt,nt,-3%,0%
Cc1nn(-c2ccccc2)c(OC(=O)c2ccccc2F)c1S(=O)(=O)c1ccccc1,nt,nt,nt,-4%,?,nt
COc1ccc(N(C)C(=O)c2ccc(NC(=O)CCS(=O)(=O)c3cccs3)cc2)cc1,1%,6%,nt,nt,0%,-5%
c1ccc(OCc2cc(-c3ccccc3)no2)cc1,2.8µM*,17%,-1%,?,12µM*,?
Cc1nc2ccccn2c1C(=O)N/N=C/c1cc(C)n(-c2ccc(Cl)cc2)c1C,0%,-3%,-2%,-63%,21µM*,-4%
O=C1N/C(=N/S(=O)(=O)Cc2ccccc2)S/C1=C/c1ccc2c(c1)OCO2,-5%,-2%,nt,nt,27µM*,-2%
O=C(C1CC(c2ccccc2O)=NO1)N1CCCCC1 (centres undefined),4.5µM*,13µM*,-8%,0.16µM*,15µM*,?
CCOc1ccc(C2=NNC(c3cccs3)=Nc3ccc(OC)cc32)cc1,-1%,-3%,-7%,4%,21µM*,-4%
Cc1ccc(-c2nn(-c3ccccc3)cc2C(N)=O)o1,-5%,0%,-1%,18%,?,1%
CCOC(=O)Nc1cc(Br)c2c(c1)OCCO2,16%,23µM*,0%,nt,?,17%
Cc1ccc2nc(/C(C#N)=C/c3cccc(Br)c3)[nH]c2c1,nt,nt,nt,-3%,?,nt
CCOc1ccc(NC(=O)CN2CCN(Cc3ccccc3)S2(=O)=O)cc1,nt,nt,nt,nt,-8%,nt
COc1ccc(Nc2ccc(OC)cc2)cc1,?,nt,nt,nt,19µM*,?
Cc1c(CCC(=O)O)c(=O)oc2cc(OCc3ccccc3Br)ccc12,-3%,-3%,nt,nt,?,-4%
O=C(/C=C/c1cccc(O)c1)c1ccc(N2CCOCC2)cc1,?,12%,nt,nt,1.2µM*,?
CN(Cc1nccn1C)C(=O)CC1C(=O)NCCN1Cc1ccc(F)cc1Cl (centres undefined),3%,3%,nt,nt,7%,1%
O=C(CSc1nnc(-c2ccco2)o1)c1ccc[nH]1,2.2µM*,?,-4%,18µM*,?,?
O=C(C(Cl)c1ccccc1)N1CCOCC1 (centres undefined),9%,-6%,nt,nt,0%,-2%

# Screening data from PubChem.
